# Test results: PubChem BioAssay AID504441 (Broad Institute, 2011)
# Hit rate of the full screen: of about 310,000 compounds, about 1,300 (0.42%) were called active. Rule as the data show it: active = inhibition above about 50%; inactive = the rest. Only a selection was taken, and actives are over-represented in it overall.
# Target: Dual specificity tyrosine-phosphorylation-regulated kinase 1A (Rattus norvegicus) (UniProt Q63470)
# Experiment: rat Dyrk1A kinase inhibitors, primary screen, biochemical, single point, plate reader (AID 504441);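 also: plate controls were vehicle with enzyme for no effect and no enzyme for full effect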
# Details: ADP-Glo luminescence, NFATc1 peptide, at 12.5 µM, active compounds read high
row,Structure (SMILES),inhibition
1,CCOC(=O)c1ccccc1OC(=O)Oc1ccccc1C(=O)OCC,4.02% (inactive)
2,COc1ccc(-c2nc3cc(C)ccn3c2NC2CCCCC2)cc1SC1CCCCC1,1.83% (inactive)
3,CN1CCN(/N=C/c2ccc(-c3ccc([N+](=O)[O-])cc3)o2)CC1,4.45% (inactive)
4,O=C(NN=Cc1ccccc1O)NN=Cc1ccccc1O,6.12% (inactive)
5,c1coc(CNc2ncnc3ccccc23)c1,6.44% (inactive)
6,COc1ccc2c(Cl)c(C(=O)NCc3ccco3)sc2c1,54.5% (active)
7,CC1CCCN(C(=O)Cn2c(=O)oc3cc(S(=O)(=O)N4CCCCC4C)ccc32)C1 (centres undefined),0.0944% (inactive)
8,O=C(CC(O)(C(F)(F)F)C(F)(F)F)Nc1ccc(Cl)c(Cl)c1,53.9% (active)
9,Oc1ccc(-c2csc(Nc3cccnc3)n2)cc1,53.9% (active)
10,Oc1ccccc1/C=N/n1c(-c2cccs2)n[nH]c1=S,-4.73% (inactive)
11,COc1ccc2nc(N3C(=O)C(O)=C(C(=O)c4ccco4)C3c3ccco3)sc2c1 (centres undefined),7.88% (inactive)
12,Cc1ccc(S(=O)(=O)N2C[C@@H]3CCCC[C@@H]3[C@@H](C)[C@H]2c2cn(Cc3ccccc3)c3ccc(F)cc23)cc1,-0.552% (inactive)
13,O=C(Cc1ccc(S(=O)(=O)N2CCOCC2)s1)Nc1ccc(Br)c(C(F)(F)F)c1,0.772% (inactive)
14,O=C(Nc1c(Br)cc2c(c1Br)Cc1cc([N+](=O)[O-])ccc1-2)C(Cl)Cl,-6.68% (inactive)
15,CCc1cc2c(NC(Cc3ccccc3)C(=O)O)ncnc2s1 (centres undefined),2.6% (inactive)
16,OCC(O)C1OCOC(C(O)CO)C1O (centres undefined),-1.78% (inactive)
17,O=C(O)C(CCc1ccccn1)c1ccccc1 (centres undefined),3.61% (inactive)
18,CCCCN(C(=O)CSCc1ccc(C)cc1)c1c(N)n(Cc2ccccc2)c(=O)[nH]c1=O,-1.45% (inactive)
19,COC(=O)C1=C(C)N(Cc2ccccc2)C(=NCCCOC(C)C)N[C@H]1c1ccccc1,-6.8% (inactive)
20,CN(CCc1ccccc1)C(=O)c1cccc(NC(=O)Cc2cccc(NC(=O)C3CCCN(C(=O)CCc4ccccc4)C3)c2)c1 (centres undefined),0.419% (inactive)
21,COc1ccc(/C=C2/CCCc3ccccc3C2=O)cc1,11.6% (inactive)
22,CCN1C(=NCCc2cccnc2)N[C@@H](c2ccccc2)[C@H](C(=O)OC)[C@H]1C,-12.5% (inactive)
23,O=C(O)C(c1cccs1)C1(O)CCCCC1 (centres undefined),2.77% (inactive)

row,Structure (SMILES),inhibition
1,COc1cccc2c(O)cc(=O)n(C)c12,26.6% (inactive)
2,CC(C)c1ccc(/C=C/C(=O)NNC(=O)c2cccnc2)cc1,11.1% (inactive)
3,CCN1C(=NCCc2cccnc2)N[C@@H](c2ccccc2)C(C(=O)OC)=C1C,53.7% (active)
4,O=C(NC(Nc1nc2ccc([N+](=O)[O-])cc2s1)(C(F)(F)F)C(F)(F)F)c1ccccc1,73.9% (active)
5,O=[N+]([O-])c1ccc(NCCCN2CCOCC2)c(Cl)c1,0.781% (inactive)
6,Cc1ccnc(NS(=O)(=O)c2ccc(NC(=O)c3oc4ccc(F)cc4c3C)cc2)n1,1.02% (inactive)
7,Cc1ccccc1Nc1nc(-c2cccnc2)cs1,9.73% (inactive)
8,COc1cc(/C=C/c2ccc(/C=C/c3cc(OC)c(OC)c(OC)c3)cc2)cc(OC)c1OC,-1.84% (inactive)
9,O=C(Nc1ccccc1)Oc1cccc2cccnc12,7.72% (inactive)
10,Nc1nonc1-n1nnc(C(=O)N/N=C/c2ccccc2O)c1CN1CCCC1,14.8% (inactive)
11,CC(=O)Nc1cccc(-c2csc(Nc3cccc(C)n3)n2)c1,9.85% (inactive)
12,NC(=O)C1(N2CCCC2)CCN(Cc2ccccc2)CC1,-3.22% (inactive)
13,CC(=O)Oc1ccc2c(C)c(CC(C)O)c(=O)oc2c1 (centres undefined),2.53% (inactive)
14,COc1ccc(S(=O)(=O)N(C)C[C@@H]2Oc3ccc(NC(=O)Nc4c(C)noc4C)cc3C(=O)N([C@H](C)CO)C[C@@H]2C)cc1,1.82% (inactive)
15,COc1ccc(CNCCCn2cnc3c(OCc4ccccc4)ncnc32)cc1,6.66% (inactive)
16,NC(=S)c1ccc(C(N)=S)o1,61.8% (active)
17,C[n+]1cccc(C(=O)O)c1,0.48% (inactive)
18,COc1cccc2cc(-c3cc(=O)oc4cc(C)c(O)cc34)oc12,-4.38% (inactive)
19,CCN1C[C@@H]2[C@@H]3C(=O)N(Cc4ccccc4)C(=O)[C@@H]3[C@](C)(C1=O)N2C(=O)c1ccc(C(C)(C)C)cc1,-5.8% (inactive)
20,CC(C)(C)OC(=O)N1CCC(C(=O)Nc2cccc(C(=O)NCCc3ccccc3)c2)CC1,-16.9% (inactive)
21,O=C(Cc1ccc(Cl)cc1)c1ccccc1,-1.54% (inactive)
22,C[C@@H]1O[C@@H](OC[C@H]2O[C@@H](Oc3c(-c4ccc(O)cc4)oc4cc(O)cc(O)c4c3=O)[C@H](O)[C@@H](O)[C@@H]2O)[C@H](O)[C@H](O)[C@H]1O,66.5% (active)
23,CC(=O)C1C(c2cccc(Oc3ccccc3)c2)NC(=O)NC1(O)C(F)(F)F (centres undefined),-5.37% (inactive)

row,Structure (SMILES),inhibition
1,COc1ccc(Nc2nc(-c3cccnc3)nc3ccccc23)cn1,24.1% (inactive)
2,CC(=O)Nc1cccc(C(=O)OCC(=O)c2ccc3c(c2)OCO3)c1,69.4% (active)
3,CC(C)c1ccc(C=NNc2ccc([N+](=O)[O-])cn2)cc1,-3.91% (inactive)
4,CCc1cc2c(NC3CCCC3)ncnc2s1,53.2% (active)
5,COc1ccc(CNCCCNCc2ccc(OC)c(OC)c2)cc1OC,-3.55% (inactive)
6,Cc1[nH]c2ccccc2c1CCN(Cc1cccs1)C(=S)NC(C)(C)C,-4.25% (inactive)
7,COC[C@@H]1NS(=O)(=O)c2ccc(Br)cc2O[C@H]1c1ccccc1,7.26% (inactive)
8,CC(NC(=O)c1ccccc1)C(=O)OCC(=O)Nc1cccc(S(=O)(=O)N2CCCC2)c1 (centres undefined),1.68% (inactive)
9,Cc1noc(NS(=O)(=O)c2ccc(NC(=O)c3oc4ccc(F)cc4c3C)cc2)c1C,60% (active)
10,COc1ccc2oc(N)c(C=O)c(=O)c2c1,59.5% (active)
11,CCOC(=O)COc1cc(OCC(=O)OCC)c2c(=O)cc(-c3ccccc3)oc2c1,0.414% (inactive)
12,CCOC(=O)c1cccc(NC(=O)CCc2nnc3ccc(N4CCOCC4)nn23)c1,2.86% (inactive)
13,Nc1nonc1-n1nnc(C(=O)N/N=C\c2ccncc2)c1CN1CCCCC1,77.4% (active)
14,COc1cccc(C=CC(=O)C=CC=Cc2ccccc2)c1,-2.98% (inactive)
15,NN=C(NN=Cc1ccccc1)c1ccccc1,-4.79% (inactive)
16,O=C1/C(=C/c2ccc3c(c2)OCO3)Oc2cc(OCC(=O)N3CC(O)C[C@H]3C(=O)O)ccc21 (some centres undefined),70.2% (active)
17,Cc1cc(NC(=O)C(C)SCC(=O)Nc2cccc(S(=O)(=O)N3CCCCCC3)c2)no1 (centres undefined),-1.84% (inactive)
18,CCn1c(-c2cccnc2Cl)nc2cc(C)c(C)cc21,2.9% (inactive)
19,NC(=O)c1ncn([C@@H]2O[C@H](CN=C3NS(=O)(=O)c4ccccc43)[C@@H](O)[C@H]2O)n1,3.02% (inactive)
20,O=C1/C(=C\c2ccc(O)cc2)CCC1CNc1ccc(Cl)cc1 (centres undefined),2.38% (inactive)
21,CCOc1cccc(/C=N/N2C(=O)CSC2=S)c1O,6.88% (inactive)
22,O=C(Cc1ccc(Cl)c(Cl)c1)Nc1ccc(SC(F)F)cc1,-0.116% (inactive)
23,COc1ccc(S(=O)(=O)N2CCc3ccccc32)cc1C(=O)Nc1cc(S(C)(=O)=O)ccc1Cl,-1.51% (inactive)

row,Structure (SMILES),inhibition
1,O=C(OCC1OC(Oc2ccc(O)cc2)C(O)C(O)C1O)c1ccccc1 (centres undefined),13.6% (inactive)
2,O=S(=O)(Cc1ccc(Cl)cc1Cl)c1ccc(Cl)cc1,-0.684% (inactive)
3,C=CC(=O)Nc1ccc(Nc2ccnc(Nc3ccc(N4CCN(C)CC4)cc3)n2)cc1,24.1% (inactive)
4,CC(=O)Nc1cccc(-c2cnc3ccccc3n2)c1,50.4% (active)
5,O=C(NC1=CC(=O)c2ccccc2C1=O)c1ccccc1,-0.529% (inactive)
6,CCOC(=O)COc1cc(O)c2c(=O)cc(-c3ccccc3)oc2c1,-1.6% (inactive)
7,C#CCOCCOCCOCCNc1nc(N2CCN(C(=O)Cn3cc(CCO)nn3)CC2)nc(N2CCN(C(=O)Cn3cc(CCCN=C(N)N)nn3)CC2)n1,4.84% (inactive)
8,CN1C(c2ccc(F)cc2)=CS/C1=C(/C#N)c1nnc2n1-c1ccccc1SC2,-1.31% (inactive)
9,O=C1C(Cl)=C(Oc2ccccc2)C(=O)c2ccccc21,35.4% (inactive)
10,COc1cc(OC)cc(-c2cc3ccc(F)cc3cn2)c1,13.1% (inactive)
11,C=C(C)Cn1c(N2CCCC2)nc2c1c(=O)[nH]c(=O)n2C,-3.28% (inactive)
12,COc1ccc2oc(N)nc2c1,7.05% (inactive)
13,O=c1c2ccccc2ncn1CCc1ccncc1,7.95% (inactive)
14,CC(C)c1cc(N=O)cc(C(C)C)c1O,7.15% (inactive)
15,O=C(Cc1ccc([N+](=O)[O-])cc1)NCCc1ccc2c(c1)OCO2,3.06% (inactive)
16,Cc1c(NS(=O)(=O)c2cccc(C(=O)Nc3ccc(SC(F)F)cc3)c2)c(=O)n(-c2ccccc2)n1C,-4% (inactive)
17,COc1ccc(Cl)cc1C=CC=Nc1ccc(S(N)(=O)=O)cc1,-0.507% (inactive)
18,O=C(OCCOc1ccccc1Cl)c1cc(S(=O)(=O)N2CCCCC2)ccc1N1CCOCC1,-7.28% (inactive)
19,COc1cccc(C(=O)NNC(=O)/C=C/c2ccccc2)c1,59.9% (active)
20,Cc1ccc(S(=O)(=O)n2oc(=O)c(C3CCCCC3)c2N)cc1,-0.128% (inactive)
